40 compounds from PubChem BioAssay can be followed below.

Molecules are shown by their SMILES. A number with no mark means an inactive call. No rule for the calls is given here.

This assay deals with Pantothenate synthetase (Mycobacterium tuberculosis (strain ATCC 25618 / H37Rv)) (UniProt P9WIL5). Put plainly: Recombinant Mtb pantothenate synthetase (PanC) inhibitors, coupled enzyme, confirmatory (AID 375).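 Also: 0% = full reaction with vehicle and 100% = no enzyme background.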 The note with it: coupled enzyme assay; at 10 µM, active compounds read high.
Pantothenate synthetase (Mycobacterium tuberculosis (strain ATCC 25618 / H37Rv)), sequence (P9WIL5 whole entry, looked up): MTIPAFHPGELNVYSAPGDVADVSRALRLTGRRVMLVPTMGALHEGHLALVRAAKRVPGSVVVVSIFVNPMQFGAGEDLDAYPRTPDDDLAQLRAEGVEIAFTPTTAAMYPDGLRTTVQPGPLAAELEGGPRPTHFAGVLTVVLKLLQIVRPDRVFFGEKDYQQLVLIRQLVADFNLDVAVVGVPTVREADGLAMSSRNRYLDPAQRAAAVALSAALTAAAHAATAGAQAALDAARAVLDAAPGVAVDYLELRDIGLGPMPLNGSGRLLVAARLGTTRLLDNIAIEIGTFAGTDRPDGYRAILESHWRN
On to `O=C1c2ccccc2-c2ccc(C(=O)N3CCOCC3)cc21`, for which the inhibition was 0%.
In the case of `CCc1nnc(NC(=O)C2CCCN2S(=O)(=O)c2ccc(C)cc2)s1` (stereo not given), the inhibition was 2%.
For the compound `CCn1nc(NC(=O)c2cccnc2)c2cc3ccccc3nc21`, the inhibition is 0%.
Consider `c1cc2c(cc1C1CCCN1)OCCCO2` (stereo not given), for which the inhibition was 2%.
On to `COc1cc(NS(=O)(=O)N2CCCC2)cc(OC)c1OC`, for which the inhibition is 0%.
Regarding `CCN1CCN(C(=O)C2CCN(C(=O)c3cc4sccc4n3CC)CC2)CC1`, the inhibition was 14%.
For `CCc1cc2c(=O)n(C(C)C(=O)OC3CCCCC3)cnc2s1` (stereo not given), the inhibition is 0%.
With `COc1ccc(CC(=O)NCc2nnc(SCC(=O)Nc3nccs3)n2-c2ccccc2)cc1`, the inhibition was 0%.
For the compound `CCOC(=O)C(C)n1cnc2c(nnn2Cc2ccc(C)cc2)c1=O` (stereo not given), the inhibition was 0%.
The same measure for `Cc1nonc1NC(=O)c1ccccc1Br`: 1%; for `Cc1ccc(N(C)C(=O)N2CCN(c3ccccn3)CC2)cc1`: 0%; for `CCOc1ccc2oc(-c3ccccc3)c(C(=O)N3CCN(CCO)CC3)c2c1`: 0%.
Take `O=C(c1ccc(Br)o1)N1CCN(c2ccc3nnc(-c4ccccc4)n3n2)CC1`: the inhibition is 1%.
Under `CCN(CC)S(=O)(=O)c1ccc(NC(=O)c2cccc3c2C(=O)N(CCOC)C3)cc1` stands 4%; under `O=C(NC1CCCCC1NC(=O)c1ccco1)c1ccco1` (stereo not given), 0%; under `Cn1nnc2c(sc3nc(N4CCOCC4)c4c(c32)CCCC4)c1=O`, 8%.
Consider `CC(=O)c1c(C)[nH]c(C(=O)Nc2ccc3c(c2)OCCO3)c1C`, for which the inhibition was 3%.
With `CCN(CC)CCCNS(=O)(=O)c1ccc(OC)cc1`, the inhibition is 3%.
As to `C=CCn1c(=O)c(C(=O)Nc2ccccc2C(=O)OCC)c(O)c2ccccc21`, the inhibition was 0%.
As for `CCOC(=O)N1CCN(c2ncnc3c2[nH]c2ccc(OC)cc23)CC1`, the inhibition is 0%.
With `COc1ccc(CCNc2oc(COc3ccccc3Cl)nc2C#N)cc1OC`, the inhibition is 3%.
The same measure for `Cc1ccc(-c2nc3cnccn3c2Nc2ccc3c(c2)OCO3)o1`: 2%; for `CC(=O)OCC(=O)[C@@]1(O)CC[C@H]2[C@@H]3CCC4=CC(=O)C=C[C@]4(C)[C@@]3(Cl)[C@@H](Cl)C[C@@]21C`: 0%; for `NS(=O)(=O)c1cc2c(cc1Cl)NC(C1C[C@H]3C=C[C@@H]1C3)NS2(=O)=O` (stereo not given in full): 0%.
The same measure for `Nc1ccc(S(=O)(=O)Nc2ncccn2)cc1`: 6%; for `Cc1ccc(-n2c(Cn3cnc4ccccc43)nnc2SCC(=O)O)cc1`: 0%.
For the compound `CCCn1cc(SCC(N)=O)c2ccccc21`, the inhibition was 0%.
For `Nc1nonc1-c1noc(CCCCCN2C(=O)c3ccccc3C2=O)n1`, the inhibition is 4%.
Consider `O=C(Nc1cccc2ccccc12)N1CCOCC1`, for which the inhibition was 0%.
In the case of `Cc1ccc(-c2ccc(=O)n(CCC(=O)NCCN3CCCCC3C)n2)cc1` (stereo not given), the inhibition is 0%.
With `COC(=O)CCCCCc1ccc(C(C)=O)s1`, the inhibition was 4%.
Under `CCN(CCCNC(=O)C1CCCN(S(=O)(=O)c2cnc[nH]2)C1)c1ccccc1` (stereo not given) stands 1%; under `O=C(NCC1COc2ccccc2O1)C1CCCN(S(=O)(=O)c2cnc[nH]2)C1` (stereo not given), 0%.
For `CCCC1c2ccc(C)n2CCN1C(=O)Nc1ccccc1Cl` (stereo not given), the inhibition is 1%.
The same measure for `Cc1ccc(S(=O)(=O)NC(=O)c2cc(C)n(CCCn3ccnc3)c2C)cc1`: 2%.
Consider `Cn1c(CCNC(=O)c2ccco2)nc2cc(NC(=O)C3CCCCC3)ccc21`, for which the inhibition was 0%.
For the compound `Cc1onc(-c2c(Cl)cccc2Cl)c1C(=O)NCCCN1CCOCC1`, the inhibition is 1%.
For the compound `CN1C(=O)C(O)(CC(=O)c2ccc(F)cc2)c2cc(Br)ccc21` (stereo not given), the inhibition is 0%.
Under `CC(C)CC(c1nnnn1CC1CCCO1)N1CCN(Cc2ccc3c(c2)OCO3)CC1` (stereo not given) stands 0%; under `CC(=O)C1=C(N2CCCCC2)CCC1=O`, 0%.
